The values below come from PubChem BioAssay AID485314 (National Center for Advancing Translational Sciences (NCATS), 2010).

Molecules are shown by their SMILES. The campaign covered roughly 340,000 compounds. About 4,500 (1.3%) were called active. Roughly 5% stayed inconclusive and do not appear here. The call rests on the fitted dose curve; in most records, active means well fitted inhibition curve with a large enough effect; inconclusive means small, poorly fitted or top-dose-only effect, or another doubt; inactive means no such curve, though single readings can be large or run the other way. What follows is part of a selection rich in actives, with near analogues and random picks from the rest. Entries that show only a call come without a potency.
Potency means the concentration at half of the fitted maximal effect.

This assay addresses DNA polymerase beta (Homo sapiens) (UniProt P06746). In words: qHTS Assay for Inhibitors of DNA Polymerase Beta. The conditions noted are these: Pol beta primer extension/strand displacement, fluorescence kinetic; series mostly up to 114 µM. An excerpt: The base excision repair system in human cells is a target for therapeutic modulation of the response to irradiation treatment and DNA-damaging drugs. A key enzyme in this system is the bi-functional DNA polymerase known as DNA polymerase Beta (Pol Beta). The following is a homogeneous kinetic assay to study the primer extension and strand-displacement reaction catalyzed by pol beta.
A stepwise description of the 1536-well assay is shown in next Table. Three microliters of reagents (buffer in column 3 and 4 as negative control and 10 nM Pol beta in columns 1, 2, and 5-48) was dispensed into 1,536-well black solid-bottomed plate. Compounds (23 nL) were transferred via Kalypsys pin tool equipped with 1536-pin array (10 nL slotted pins, V&P Scientific, San Diego, CA). The plates were incubated for 15 min at room temperature, and 1 uL substrate (50 nM final concentration) were added to start the reaction and immediately read at 0 min read on Viewlux reader. The plate were further incubated for 10 min at room temperature, and then read on Viewlux again. Throughout the screen, reagent bottle and all liquid lines were chilled and made light-tight to minimize reagent degradation. All screening operations were performed on a fully integrated robotic system (Kalypsys, San Diego, CA) containing one RX-130 and two RX-90 anthropomorphic robotic arms (Staubli, Duncan, SC). Library plates were screened starting from the lowest and proceeding to the highest concentration, and a double-dipping step of the highest concentration was required to access higher concentrations of compounds. Vehicle-only plates, with DMSO being pin-transferred to the entire column 5-48 compound area, were inserted uniformly at the beginning and the end of each library in order to monitor for and record any shifts in the background, which can be affected by reagent dispensers or loss in enzyme activity overtime. Screening data were corrected, normalized, and concentration-effect relationships were derived by using publicly-available curve fitting algorithms developed in-house (http://ncgc.nih.gov/pub/openhts). A four parameter Hill equation was fitted to the concentration-response data by minimizing the residual error between the modeled and observed responses.
For orientation: In qHTS, concentration-response curves come from the screen itself.
In the case of `COc1ccccc1C(=O)OCc1cc(=O)n2nc(-c3cccs3)sc2n1`, the Potency was 17.8 µM (active).
Regarding `CCCS(=O)(=O)N1CCC(n2c(C(F)(F)F)nc3cccnc32)CC1`, the Potency result is “inactive”.
As for `CC(=O)Nc1ccc(NC(=O)CCCc2nc(-c3ccc(C(C)(C)C)cc3)no2)cc1`, the Potency result is “inactive”.
As for `CCOc1ccc(N(C)S(=O)(=O)c2cc(-c3cnc(C)o3)ccc2OC)cc1`, the entry is “inactive”; as for `COc1cccc(CNS(=O)(=O)c2ccc3c(c2)CC(C)N3C(=O)C2CCC2)c1` (stereo not given), “inactive”.
In the case of `COc1ccc(OCC(=O)Nc2nnc(-c3ccco3)s2)cc1` it was 17.8 µM (active).
As for `COc1ccc(/C=C/C(=O)c2ccc(NS(=O)(=O)c3ccc(C)cc3)cc2)cc1O`, the entry is “inactive”; as for `CC(C)(C)c1ccc(C(=O)N2CCC(c3nc(-c4ccc(S(=O)(=O)N5CCCC5)cc4)no3)CC2)cc1`, “inactive”; as for `Cc1nc(SCCOc2ccc(Cl)cc2)[nH]c(=O)c1Cc1ccccc1`, “inactive”.
On to `C#CC(C)(CC)NC(=O)Cn1nnc(-c2ccc(OCc3c(F)cccc3Cl)cc2)n1` (stereo not given), for which the Potency result is “inactive”.
As for `N#Cc1c(-c2ccccc2)cc(-c2ccccc2)nc1SCC(=O)O`, the Potency entry is “inactive”.
In the case of `CC(C)Oc1ccc(/C=C(\NC(=O)/C=C/c2ccco2)C(=O)NCCc2nc3ccccc3[nH]2)cc1` it was “inactive”; in that of `COc1ccc(S(=O)(=O)NCc2cccn2Cc2cccc(C)c2)cc1Cl`, “inactive”.
For the molecule `Cc1cccc(NC(=O)C2CC(=O)OC23CCCC3)c1` (stereo not given), the Potency is 28.2 µM (active).
As for `CC1CCCN(c2csc3ccc(F)cc3c2=O)C1` (stereo not given), the Potency entry was “inactive”.
In the case of `COc1cccc(NC(=O)CN2C(=O)c3ccccc3Sc3ncccc32)c1` it was “inactive”.
In the case of `O=C(COc1ccc(-n2cnnn2)cc1)Nc1ccccc1Cl` it was 28.2 µM (active); in that of `CC(=O)c1ccc(NC(=O)CCc2nc(-c3ccc(C)cc3)no2)cc1`, “inactive”; in that of `Cc1c(CC(=O)N2CCN(C(=O)C3COc4ccccc4O3)CC2)c(=O)oc2c(O)c(O)ccc12` (stereo not given), 0.794 µM (active).
Consider `Cc1cccc(NC(=O)CSc2ncc(-c3ccccc3)[nH]2)c1C`, for which the Potency result is “inactive”.
As for `O=C(CC(c1ccccc1)c1cc(Cl)ccc1O)NCCN1CCOCC1` (stereo not given), the entry is “inactive”; as for `O=C(NCc1ccco1)c1cccn2c(=O)c3c4c(sc3nc12)CCCC4`, 50.1 µM (active); as for `CCN1CCN(C(c2ccc(C)cc2)c2c(O)cc(C)n(Cc3ccco3)c2=O)CC1` (stereo not given), “inactive”.
As to `Cc1cc(NC(=O)c2cccc(Cl)c2)ccc1-c1cc2ccccc2oc1=O`, the Potency entry was “inactive”.
As for `Cc1ccsc1/C=N/Nc1ccc(Cl)nn1`, the entry is “inactive”.
As to `COc1ccc(C(=O)Nc2cccc(C(=O)OCc3cc(=O)n4c5c(sc4n3)CCCC5)c2)cc1`, the Potency result was “inactive”.
In the case of `CCCCNC(=O)CSc1nc2n[nH]c(C)c2c(=N)n1-c1cccc(Cl)c1C` it was “inactive”.
As for `Cc1ccc2nc(/C(C#N)=C/c3ccccc3F)[nH]c2c1`, the entry is “inactive”; as for `COc1ccccc1CCNC(=O)c1cccn1-c1nnc(N2CCCCC2)s1`, “inactive”.
Consider `CC(=O)c1ccc(S(=O)(=O)N2CCC3(CC2)OCCO3)cc1`, for which the Potency result was “inactive”.
As for `O=C(NCc1ccc2c(c1)CCN2C(=O)c1ccccc1)Nc1cc(F)ccc1F`, the entry is “inactive”; as for `Cc1c(CCC(=O)O)c(=O)oc2c(C)c(OCc3ccccc3Cl)ccc12`, 12.6 µM (active).
With `C[N+](C)(CCCCCC[N+](C)(C)CCCN1C(=O)c2cccc3cccc(c23)C1=O)CCCN1C(=O)c2cccc3cccc(c23)C1=O`, the Potency is 2.38 µM (active).
In the case of `CCSC1=C(C#N)C(=O)n2c1cc1c2CCCC1`, the Potency was 39.8 µM (active).
As for `CCOc1ccccc1C(=O)NCc1ccc2c(c1)CCN2C(=O)c1ccc(F)cc1`, the Potency entry was “inactive”.
In the case of `Cc1ccc(C(=O)NNc2ncnc3ccccc23)cc1` it was “inactive”; in that of `CC1=C(c2ccc(C)cc2)S(=O)(=O)NC1=NCCCN1CCN(c2cc(C)ccc2C)CC1`, “inactive”; in that of `O=C(C1CCC1)N1CCN(c2ccccc2)CC1`, “inactive”.
In the case of `N#Cc1ccccc1CN1C(=O)S/C(=C/c2cccn2-c2cccc(C(=O)O)c2)C1=O` it was 11.2 µM (active).
In the case of `O=C1N/C(=C/c2cccn2-c2ccccc2)C(=O)N1c1cccc(Cl)c1` it was “inactive”; in that of `CCOc1ccc2[nH]c(=O)c(CN(CCCO)S(=O)(=O)c3ccc(F)cc3)cc2c1`, “inactive”.
In the case of `CCOC(=O)c1c(C)oc2nc(C)nc(Nc3ccc(CC)cc3)c12`, the Potency result was “inactive”.
As for `CCN(CC)S(=O)(=O)c1nnc(NC(=O)COc2ccccc2Cl)s1`, the entry is “inactive”; as for `CCc1ccc(NC(=O)C2CCCN2S(=O)(=O)c2ccc3nc(-c4ccccc4)[nH]c3c2)cc1` (stereo not given), 12.6 µM (active).
`Cc1cc(C)c2nc3nc(C)cc(C)c3c(N)c2c1`: the Potency is 39.8 µM (active).
In the case of `Cc1ccc(N2CC(C(=O)Nc3ccc(S(=O)(=O)N4CCCC4)cc3)CC2=O)cc1C` (stereo not given) it was “inactive”.
In the case of `CCOC(=O)C1CCN(C(c2ccc(F)cc2)c2sc3nc(-c4ccco4)nn3c2O)CC1` (stereo not given) it was “inactive”; in that of `O=C(NC1CCCCC1)C1CCCN(S(=O)(=O)c2cccs2)C1` (stereo not given), “inactive”; in that of `Cc1cccc2c1-c1sc(C(=O)Nc3ccc(F)cc3F)cc1CO2`, “inactive”.
On to `CCN1CCN(CCCNC(=O)c2ccc3c(c2)sc2nc(-c4ccc(OC)cc4)cn23)CC1`, for which the Potency entry was “inactive”.
As to `CC(C)c1ccc(NS(=O)(=O)c2ccc3[nH]cc(C(=O)NC4CCCC4)c(=O)c3c2)cc1`, the Potency is 20 µM (active).
As for `Cc1cccc(NC(=O)CSc2nnc(-c3ccco3)o2)c1`, the entry is “inactive”.
As for `CCOc1ccc(NC(=O)c2ncoc2-c2ccco2)cc1`, the Potency entry was “inactive”.
For `CCN(CCCNC(=O)c1cc2c(=O)n(CC)c3ccccc3c2s1)Cc1ccccc1`, the Potency entry is “inactive”.
In the case of `COc1ccc(CNC(=O)c2nnn(CC(=O)Nc3cc(C)cc(C)c3)c2N)cc1` it was 10 µM (active); in that of `CSc1ccc(CCNC(=O)c2cnn(-c3ccccc3)c2-n2cccc2)cc1`, “inactive”.
In the case of `CCCCNC(=O)c1c[nH]c2ccc(S(=O)(=O)Nc3ccc(OCC)cc3)cc2c1=O` it was “inactive”; in that of `O=c1cc(C(F)(F)F)[nH]c(=O)n1C1CCCCC1`, “inactive”; in that of `O=c1[nH]n2c(-c3ccccc3)nc(O)c2c2ccccc12`, “inactive”.
As for `COc1ccc(S(=O)(=O)NCC(c2ccc(N(C)C)cc2)N2CCCC2)cc1` (stereo not given), the entry is “inactive”.
On to `O=C(Nc1ccc(OC(F)(F)F)cc1)C1CCCN(S(=O)(=O)c2ccc(Br)s2)C1` (stereo not given), for which the Potency entry is “inactive”.
On to `COCCNC(=O)c1ccc2c(c1)N(Cc1cccc(Cl)c1)C(=O)c1ccccc1S2(=O)=O`, for which the Potency entry is “inactive”.
As for `Brc1ccc2c(c1)NC(c1cccnc1)=NC(c1ccccc1)=N2`, the entry is “inactive”.
In the case of `O=C(N/N=C/c1ccccn1)c1cccc(NC(=O)c2ccc(Cl)cc2)c1` it was “inactive”; in that of `O=C(CSC1=Nc2ccccc2C2=NC(CC(=O)NCc3ccco3)C(=O)N12)NCc1ccco1` (stereo not given), 39.8 µM (active); in that of `CCC(CC)C(=O)Nc1ccc(S(=O)(=O)Nc2nccs2)cc1`, “inactive”.
`O=[N+]([O-])c1ccc(N2CCSCC2)cc1O`: the Potency result is “inactive”.
As for `CCC(=O)Nc1cccc(C(=O)OCc2cc(=O)n3nc(CC)sc3n2)c1`, the entry is “inactive”.
`COc1cccc(CNC(=O)CCC(=O)N2CC3CCCN3c3ccccc32)c1` (stereo not given): the Potency result was “inactive”.
In the case of `Cc1cc2c(cc3c(SCc4cccc(Cl)c4)nnc(C)n32)o1`, the Potency entry was “inactive”.
As for `CCc1ccccc1NS(=O)(=O)c1ccc2nc(-c3ccccc3)[nH]c2c1`, the entry is “inactive”; as for `Cc1nn(-c2ccc(F)cc2)c(-n2cccc2)c1C(=O)N1CCN(c2ccccc2)CC1`, “inactive”.
In the case of `CCc1nnc(SCC(=O)Nc2cc(OC)ccc2OC)nc1CC` it was “inactive”; in that of `CC(C)(C)OC(=O)NNc1c2ccccc2nc2ccccc12`, “inactive”; in that of `Cc1csc(SCC(=O)Nc2sccc2C#N)n1`, 20 µM (active).
As for `Cc1c(C)n(Cc2ccc(Cl)cc2)c2ccc(C(=O)N3CCN(c4ccccc4F)CC3)cc12`, the entry is “inactive”; as for `COc1ccccc1N1CCN(CC(=O)NC(=O)NCc2ccco2)CC1`, “inactive”; as for `O=C(CSC(=S)N1CCOCC1)c1cc(Br)cc(Br)c1O`, 31.6 µM (active).
In the case of `COc1ccc(Cn2ccnc2SCC(=O)Nc2ccc3c(c2)OCO3)cc1`, the Potency result is “inactive”.
In the case of `O=C(NCc1ccccn1)c1ccc2nc(-c3ccco3)c(-c3ccco3)nc2c1` it was 3.16 µM (active); in that of `CCc1ccc(CN(Cc2ccco2)C(=O)COc2ccc(Cl)c(C)c2)cc1`, “inactive”.
In the case of `CCC(Sc1nnc(-c2ccc(OC)cc2)c(-c2ccc(OC)cc2)n1)C(=O)NC1CCCCC1` (stereo not given), the Potency entry is “inactive”.
For the molecule `O=C(NCc1ccccc1)c1ccc2c(c1)nc1n2CCCCC1`, the Potency entry is “inactive”.
As for `COc1ccc(-c2c(C)c3ccc(O)c(CN4CCN(C)CC4)c3oc2=O)cc1OC`, the entry is “inactive”; as for `CCOC(=O)c1sc2nc(CSCC(=O)OCc3ccc(C(=O)OC)o3)[nH]c(=O)c2c1C`, “inactive”.
As for `CC1CN(C(=O)N2CCC(C(=O)NCc3cccs3)CC2)c2ccccc2O1` (stereo not given), the entry is “inactive”; as for `COc1ccc(-c2cc(C(=O)NCc3cc(OC)c(OC)c(OC)c3)[nH]n2)cc1`, “inactive”.
As for `COC(=O)C1=C(C)N(c2ccc(Br)cc2)C(=O)/C1=C\c1ccco1`, the entry is “inactive”.
Consider `O=C(CS(=O)(=O)c1cccc2nsnc12)N1CCN(c2cccc(Cl)c2)CC1`, for which the Potency result is “inactive”.
As for `COc1cccc(OCc2nnc3n2N=C(c2ccccc2)C(CC(=O)O)S3)c1` (stereo not given), the entry is “inactive”.
As for `COc1cc(/C=C2/C(=O)NN(c3cccc(Cl)c3)C2=O)cc(Br)c1O`, the entry is “inactive”; as for `Cc1ccc2nc(-c3ccncc3)cc(C(=O)Nc3ccc(OC(F)F)cc3)c2c1`, 8.91 µM (active); as for `NC(=O)c1ccc(NC(=O)COC(=O)C(Cc2ccccc2)NC(=O)c2ccccc2)cc1` (stereo not given), “inactive”.
As to `O=C(NCCc1csc(-c2ccc(C(F)(F)F)cc2)n1)C(=O)Nc1ccc(F)c(Cl)c1`, the Potency result was “inactive”.
Consider `O=C(NCc1ccco1)c1nc2ncccn2n1`, for which the Potency entry is “inactive”.
